Unmarked numbers belong to inactive results. Calls of active or inactive are those of the source. Rule as the data show it: active = fold change mostly below about -2 (no sharp cut-off); inactive = mostly above about -1.8.

A short description of this assay: TERT promoter activity modulators, primary screen, cell-based, luciferase reporter, human (AID 1259240). The settings on record: A2780 TERT promoter luciferase reporter, 16 h; at 20 µM, fold versus average of vehicle-only wells.
Turning to `COc1ccc(OC)c(NC(=O)CSc2nc(-c3cccs3)nc3c2c(=O)n(C)c(=O)n3C)c1`, the fold change is 1.71. On the same count and under the same terms, in the case of `Cc1nc(SCC(=O)N2CCCC2)c2c(=O)n(C)c(=O)n(C)c2n1` it was 1.5; in that of `COc1ccccc1-c1nc2s/c(=C3\C(=O)N(CC(=O)O)c4ccccc43)c(=O)n2n1`, 1.16.

For the compound `CC1=C(C(N)=O)C(c2ccc(Br)cc2)n2nc(CCCO)nc2N1` (centres undefined), the outcome was inactive. As to `O=C(NC1CCCCC1)C1CCCN(S(=O)(=O)c2cnc[nH]2)C1` (centres undefined), the fold change was -1.72.

Turning to `CCOC(=O)Cc1csc(NC(=O)Nc2cccs2)n1`, the fold change is 1.33.

Take `Cc1cc(C(=O)Nc2ccc(F)cc2F)on1`: the fold change was 1.55. With `COc1ccc2cc3c(N)nn(C(=O)CN4CCOCC4)c3nc2c1`, the fold change is -1.27. As to `Cn1c(=O)c(=O)n(C)c2cc(S(=O)(=O)N3CCC(C(N)=O)CC3)ccc21`, the fold change was -1.21. Still for that read-out and setting: to `Cc1[nH]nc2c1C(c1ccc(O)cc1)NC2=O` (centres undefined) belongs -1.14; to `Cc1cc(C)cc(NC2=C(N3CCOCC3)C(=O)c3ccccc3C2=O)c1`, -1.02; to `CCCN(CCC)C(=O)Cn1c(=O)oc2cc(S(=O)(=O)N3CC(C)CC(C)C3)ccc21` (centres undefined), 1.03. The same measure, in the same setting: in the case of `O=C(NC1CCCCC1)C(=O)c1c(-c2ccccc2)cc2ccccn12` it was 1.24; in that of `N#Cc1ccc(Cn2c(=O)n(Cc3ccccc3Cl)c(=O)c3cccnc32)cc1`, -1.11. As to `O=C1C(c2sc3ccccc3c2O)=Nc2c1ccc1ccccc21`, the outcome was active. As to `Cc1ccc(-c2nc3cnccn3c2Nc2ccccc2C)o1`, the fold change is -1.64. Still for that read-out and setting: in the case of `CCCNc1c(NC2CCN(C(=O)OCC)CC2)c(=O)c1=O` it was -1.23.

For `CCOC(=O)C1CCCN(c2c(NCCCN3CCN(C)CC3)c(=O)c2=O)C1` (centres undefined), the fold change was -1.03. On the same count and under the same terms, to `c1ccc(-c2nnc3ccc(N4CCC5(CC4)OCCO5)nn23)cc1` belongs 1.02; to `COCCn1c(SCC(=O)Nc2cc(C)on2)nc2c(c1=O)SC(C)C2` (centres undefined), -1.21; to `CC(=O)Oc1ccc(/C=c2\sc3nc(-c4ccco4)nn3c2=O)cc1`, -1.31. The same measure, in the same setting: to `CC1CCC(NS(=O)(=O)c2cccc3cccnc23)CC1` (centres undefined) belongs -2.05 (active); to `CCCCN1C(=O)/C(=c2\sc3nc(-c4cc(OC)c(OC)c(OC)c4)nn3c2=O)c2ccccc21`, -1.17; to `COc1cc(NC(=O)c2onc(C)c2Cl)cc(OC)c1OC`, 1.32. As for `Cc1cccc(-c2nc3s/c(=C4\C(=O)N(C)c5ccccc54)c(=O)n3n2)c1`, the fold change is -1.34. Same read-out and setting: in the case of `CCN(CC)CCNc1nc2c(c(=O)[nH]c(=O)n2C)n1Cc1ccccc1Cl` it was -1.23. With `O=C(Cc1ccc(NC2=NC3CS(=O)(=O)CC3S2)cc1)NCc1ccco1` (centres undefined), the fold change was -1.32. With `C=CCN(C(=O)C1CCC(CNS(=O)(=O)c2cccc3nsnc23)CC1)C1CCCCC1` (centres undefined), the fold change was -1.05. Same read-out and setting: to `CSc1ccc(/C=c2\sc3nc(-c4ccco4)nn3c2=O)cc1` belongs -1.12. On to `CC1(C)NC(=O)N(CC(O)COc2ccccc2)C1=O` (centres undefined), for which the fold change is -1.3. Still for that read-out and setting: to `c1ccc2c(c1)nc(N1CCN(C3CCCCC3)CC1)c1nncn12` belongs 1.24. In the case of `O=C(Cc1ccc(NC2=NC3CS(=O)(=O)CC3S2)cc1)N1CCc2ccccc2C1` (centres undefined), the fold change is 1.1. For the compound `COc1ccc(-c2noc(-c3ccc(Cl)cc3)n2)cc1OC`, the fold change is -4.04 (active). On the same count and under the same terms, to `CN1C(=O)C(O)(CC(=O)c2ccccc2O)c2cc(Br)ccc21` (centres undefined) belongs 1.07; to `Cc1ccc(-c2n[nH]c3c2C(c2ccccn2)N(c2ccc(C(=O)O)cc2)C3=O)cc1` (centres undefined), -1.91. Consider `CC(C)c1ccc(NC(=O)Nc2ccc3snnc3c2)cc1`, for which the fold change was -1.62. Same read-out and setting: to `OCCOCCn1c(-c2ccccc2)nc(=S)c2c1CCCC2` belongs -1.03; to `O=C(CC1(O)C(=O)Nc2ccccc21)c1cc2ccccc2o1` (centres undefined), 1.08. Still for that read-out and setting: to `Cn1c(CC(=O)NC(C)(C)CO)c(Sc2ccccc2)c2ccccc21` belongs -2.11 (active).

Values taken from PubChem BioAssay AID1259240 (Keith Lab, Institute of Cancer Science, University of …, 2017).
